Results filed as inconclusive are left out. Activity calls are given as the source filed them. Calls follow the shape of the dose curve; as a rule, active = well fitted curve in the direction sought with a large enough effect; inconclusive = small, poorly fitted or top-dose-only effect, or another doubt; inactive = no such curve, though single readings can be large; an effect the other way counts as inactive or inconclusive.
Assays:
[1] = biological target: Nuclear receptor subfamily 1 group I member 3 (Homo sapiens) (UniProt Q14994); assay: qHTS for Constitutive Androstane Receptor (CAR) Antagonist screened against the NCATS CANVASS Library (AID 1347372);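 also: cells stimulated with 50 nM CITCO agonist so inhibition reflects antagonism; luciferase from CYP2B6 promoter reporter driven by hCAR in HepG2 cells; series mostly up to about 46 µM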
Sequence of Nuclear receptor subfamily 1 group I member 3 (Homo sapiens) (Q14994 whole entry, looked up): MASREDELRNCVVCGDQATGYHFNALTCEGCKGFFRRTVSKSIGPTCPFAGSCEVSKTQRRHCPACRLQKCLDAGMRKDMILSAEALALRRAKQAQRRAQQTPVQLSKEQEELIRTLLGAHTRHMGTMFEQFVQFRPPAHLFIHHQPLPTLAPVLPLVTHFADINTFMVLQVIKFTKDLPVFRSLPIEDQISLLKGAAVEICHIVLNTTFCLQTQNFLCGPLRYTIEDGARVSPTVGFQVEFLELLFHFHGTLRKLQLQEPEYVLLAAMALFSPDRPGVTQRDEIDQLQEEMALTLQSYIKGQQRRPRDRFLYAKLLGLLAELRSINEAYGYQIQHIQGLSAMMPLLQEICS
Outline: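 Cells were seeded and left 4hr to attach, then received compound at 11 concentrations and 50 nM CITCO. Following 24hr incubation, fluorescence viability and luciferase luminescence were read sequentially.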

[2] = biological target: Nuclear receptor subfamily 1 group I member 3 (Homo sapiens) (UniProt Q14994); assay: qHTS for Constitutive Androstane Receptor (CAR) Agonist screened against the NCATS CANVASS Library (AID 1347373);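 also: every well also contained 1.5 µM PK11195 alongside the test compound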; also: potency is read from the fitted curve at half-maximal effect
Outline: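 Agonist mode with 1.5uM PK11195 present: compounds for 24hr on HepG2-hCAR-CYP2B6 cells. CellTiter-Fluor fluorescence (ex 405, em 540 nm) gives viability; ONE-Glo luminescence reports CAR activation.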

[3] = 10-beta competent E. coli microbial cell viability qHTS against the NCATS CANVASS Library (AID 1347376); also: series mostly up to about 46 µM
Outline: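 Read-out: BacTiter-Glo ATP luminescence, taken 20 min after reagent addition. Beforehand, 10-beta competent E. coli at 0.2 OD had been incubated overnight at 37C with compounds at 11 concentrations.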

[4] = DH5-alpha competent E. coli microbial cell viability qHTS against the NCATS CANVASS Library (AID 1347377); conditions: outcome: dose series up to 91.4 µM unless noted
Outline: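 Bacterial viability as ATP-dependent luminescence (BacTiter-Glo), read after overnight 37 °C exposure of DH5-alpha competent E. coli to compounds in 11-point titration.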

[5] = qHTS for H2AX Agonists against the NCATS CANVASS Library (AID 1347378);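 also: phospho-H2AX S139 level in CHO-K1 lysates by TR-FRET emission ratio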
Outline: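 Following overnight seeding, CHO-K1 cells are incubated with a concentration series of compound for 3 hr at 37C (final DMSO 0.76%). Cells are then lysed, detection antibodies added, and emission ratio 665/620 nm recorded after 24 hr at room temperature.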

[6] = qHTS for Inflammasome Signaling Inhibitors: IL-1-beta AlphaLISA screen against the NCATS CANVASS Library (AID 1347379); conditions: outcome: dose series up to 57.5 µM;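 also: human THP-1 cells primed with LPS then triggered with ATP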
Outline: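 Secreted IL-1B from human THP-1 cells quantified by AlphaLISA 16 hr after compound addition (final up to 57.5 uM). A 1 hr compound pretreatment preceded inflammasome activation with 250 ng/mL LPS plus 1.25 mM ATP (final).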

[7] = qHTS for Antimalaria activity screened against the NCATS CANVASS Library (AID 1347380); also: nearly all actives have a fitted effect of over 40% in size; also: potency is read from the fitted curve at half-maximal effect
Outline: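 SYBR Green fluorescence at 485/535 nm was read 18 hr after lysis. This followed a 72 hr incubation at 37C in 5% O2, 5% CO2 of Dd2-infected erythrocytes (0.3% parasitemia, 2.5% final hematocrit) with compounds titrated over 11 concentrations.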

[8] = Inflammasome Signaling qHTS Counterscreen: IL-1-beta AlphaLISA counterscreen against the NCATS CANVASS Library (AID 1347381);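 also: cell-free check with purified IL-1β in medium and no THP-1 cells; series mostly up to about 57 µM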
Outline: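 Purified IL-1-beta (4 pg/well) + compound, 11-pt conc. series; acceptor beads 6 ug/mL + biotin-Ab 0.6 nM final, 1 h RT; SA-donor 24 ug/ml final, 30 min dark RT; read ex 680/em 615.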

[9] = Cytotoxicity qHTS for assessment of Hepg2 cells membrane integrity screened against the NCATS CANVASS Library (AID 1347387)
Outline: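 Membrane damage quantified as fluorescent LDH-release signal (ex 560, em 590 nm) in HepG2 cells treated 5 hr at 37C. qHTS format, 11 concentrations spanning 0.59 nM - 46 uM final, cells plated at 2000 per well the night before.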

[10] = qHTS for Activators of p53 Stress Response Pathway screened against the NCATS CANVASS Library (AID 1347388)
Outline: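 p53RE-bla HCT-116 cells (4000/well) were plated 5 h at 37C, exposed to compounds for 16 h at 37C over an 11-point concentration series, then loaded with CCF4 for 2 h at room temperature; 460/530 nm emission ratio read.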

[11] = qHTS assay for small molecule disruptors of mitochondrial membrane potential screened against the NCATS CANVASS Library (AID 1347389); also: series mostly up to about 46 µM; nearly all actives have a fitted effect of over 60% in size
Outline: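 Mitochondrial membrane potential in HepG2: 1 h compound treatment (11-point concentration series), 30 min m-MPI dye at 37C, then dual fluorescence of J-aggregates (ex 540/em 590) and monomers (ex 490/em 535); lower red/green ratio indicates depolarization.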

[12] = qHTS for activators of Nrf2/ARE signaling pathway screened against the NCATS CANVASS Library (AID 1347391); also: nearly all actives have a fitted effect of over 60% in size; also: potency is read from the fitted curve at half-maximal effect
Outline: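 Eleven-point qHTS, 16 h treatment of HepG2 cells carrying an ARE-driven beta-lactamase reporter; CCF4 ratio read (405 nm excitation, 460 and 530 nm emission), with CellTiter-Glo ATP luminescence for viability.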

[13] = qHTS for activators of dead-cell proteases activity screened against the NCATS CANVASS Library (AID 1347392);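 also: luminescence from protease leaking out of membrane-damaged cells cleaving impermeant substrate; rising signal means more cytotoxicity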
Outline: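 Cytotoxicity in HepG2 cells was assessed by released protease cleaving AAF-aminoluciferin, with luminescence as signal. Exposure lasted 5 h at 37C across an 11-point series.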

[14] = qHTS for inhibitors of ER calcium dysfunction: SERCaMP assay screened against the NCATS CANVASS Library (AID 1347393); also: nearly all actives have a fitted effect of over 40% in size; also: potency is read from the fitted curve at half-maximal effect
Outline: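 qHTS in SH-SY5Y reporter cells: 16 h compound pretreatment, 4 h thapsigargin, then secreted Gaussia luciferase measured by luminescence.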

[15] = Vero-766 cells viability qHTS against the NCATS CANVASS Library: Counterscreen for Zika virus inhibition assay (AID 1347394); also: series mostly up to about 46 µM; nearly all actives have a fitted effect of over 60% in size
Outline: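 This cytotoxicity counterscreen uses African green monkey Vero 766 cells in the absence of Zika virus. Compounds are incubated with cells for 72 h, and ATP-based luminescence reports viability.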

[16] = qHTS for inhibitors of Wild type Zika virus screened against the NCATS CANVASS Library (AID 1347396);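 also: ATP luminescence of surviving cells so rescue from viral cell killing; series mostly up to about 46 µM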
Outline: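 Vero 766 cells, 1000/well, o/n attach; cpds pin-transferred (11-pt qHTS); WT Zika added; 72 h, 37C, 5% CO2; CellTiter Glo lumi. Uninfected + vehicle = 100% inhibition.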

[17] = Viability qHTS for inhibitors of the SERCaMP assay screened against the NCATS CANVASS Library (AID 1347400); also: series mostly up to about 92 µM; nearly all actives have a fitted effect of over 70% in size
Outline: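 CellTiter-Glo luminescence measured cytotoxicity after 48 h at 37C of compound treatment (11-point series). Cells were SH-SY5Y-GLuc SERCaMP MJH297 derivatives, seeded at 1000 per well 4 h beforehand.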

[18] = qHTS for Hypoxia signaling pathway (HIF-1) agonists against the NCATS CANVASS Library (AID 1347375)
Outline: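 Beta-lactamase reporter under HRE control in ME-180 cells; compounds (11-point qHTS series) added after 5 hrs plating, then 17 hrs at 37C. FRET substrate read after 2 hr; same-well CellTiter-Glo luminescence gave viability and normalization.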

[19] = Secretion counterscreen for inhibitors of the SERCaMP assay screened against the NCATS CANVASS Library (AID 1347390);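 also: light from luciferase secreted into medium read as a measure of general secretion; series mostly up to about 77 µM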
Outline: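 Counterscreen identifying compounds that disrupt secretion, using SH-SY5Y cells with a constitutively secreted Gaussia luciferase reporter. A 20 h compound exposure (top 77 uM) precedes luminescent detection with coelenterazine.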

[20] = qHTS for Hypoxia signaling pathway (HIF-1) antagonists against the NCATS CANVASS Library (AID 1347374);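 also: HRE-bla ME-180 cells stimulated with cobalt chloride to stabilize HIF-1alpha; series mostly up to about 38 µM; nearly all actives have a fitted effect of over 60% in size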
Outline: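 Antagonism scored as loss of CoCl2-driven (60 uM stock added) HRE beta-lactamase signal, read by CCF4 FRET at 460/530 nm. Compounds were tested in an 11-point series on ME-180 reporter cells for 17 hrs at 37C, with parallel CellTiter-Glo cytotoxicity.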

Measured: Potency

O=C(/C=C/C=C/c1ccc2c(c1)OCO2)N1CCCCC1
active: [2] 4.14 µM | [14] 60.5 µM
not listed: [18] | [19] | [20]
inactive: all other assays above

C/C(=C\CC/C(C)=C/CC[C@]1(C)CCc2cc(O)cc(C)c2O1)CC/C=C(\C)C(=O)O
not listed: [4] | [7] | [10] | [15] | [16] | [20]
inactive: all other assays above

CC(C)c1ccc2c(c1)CCC1[C@](C)(C(=O)O)CCC[C@]21C (some centres not stated)
not listed: [2] | [12]
inactive: all other assays above

CC(=O)O[C@H]1C[C@@]2(C)[C@@H](CC[C@H]3[C@@]4(C)C=CC(=O)[C@@H](C)[C@@H]4[C@H](OC(C)=O)C(=O)[C@@]32C)/C1=C(\CCC=C(C)C)C(=O)O
inactive: [1] | [2] | [20] | [18] | [3] | [4] inactive [at 46.1 µM] | [5] | [8] | [9] | [10] | [11] | [19] | [13] | [15] | [17]
active: [7] 10.6 µM | [12] 20.9 µM | [14] 30.5 µM

Reference: PubChem BioAssay (NCATS)
